Measured values: PubChem BioAssay (NCI)
Where “and” joins values, the source holds several entries; their conditions need not be identical. Equal entries are not always repeated. Compounds without any hit were thinned out: in the full panel of roughly 83,000, 20% have a hit.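 Single-concentration screen, 48 h exposure, 96-well plates. Endpoint: percent growth. Below 10 = active.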 Calls of active or inactive are those of the source.

Columns and labels:
Experiment in all cases: NCI-60 one-dose screen, 48 h (100 = growth as untreated, 0 = no growth, -100 = all killed)
Details in all cases: 10 µM
SR leukemia = tested on: SR leukemia
RPMI-8226 leukemia = tested on: RPMI-8226 leukemia
OVCAR-8 ovarian = tested on: OVCAR-8 ovarian
OVCAR-5 ovarian = tested on: OVCAR-5 ovarian
OVCAR-4 ovarian = tested on: OVCAR-4 ovarian
SK-OV-3 ovarian = tested on: SK-OV-3 ovarian
IGROV1 ovarian = tested on: IGROV1 ovarian
HS 578T breast = tested on: HS 578T breast
NCI/ADR-RES ovarian = tested on: NCI/ADR-RES ovarian
T-47D breast = tested on: T-47D breast
BT-549 breast = tested on: BT-549 breast
MDA-MB-435 melanoma = tested on: MDA-MB-435 melanoma
SW-620 colon = tested on: SW-620 colon
MCF7 breast = tested on: MCF7 breast
HCT-116 colon = tested on: HCT-116 colon
HCC-2998 colon = tested on: HCC-2998 colon
KM12 colon = tested on: KM12 colon
MDA-MB-468 breast = tested on: MDA-MB-468 breast
OVCAR-3 ovarian = tested on: OVCAR-3 ovarian

SMILES	growth (SR leukemia)	growth (RPMI-8226 leukemia)	growth (OVCAR-8 ovarian)	growth (OVCAR-5 ovarian)	growth (OVCAR-4 ovarian)	growth (SK-OV-3 ovarian)	growth (IGROV1 ovarian)	growth (HS 578T breast)	growth (NCI/ADR-RES ovarian)	growth (T-47D breast)	growth (BT-549 breast)	growth (MDA-MB-435 melanoma)	growth (SW-620 colon)	growth (MCF7 breast)	growth (HCT-116 colon)	growth (HCC-2998 colon)	growth (KM12 colon)	growth (MDA-MB-468 breast)	growth (OVCAR-3 ovarian)
COc1cccc(/C=C2\N=C(C)N(CCc3ccc(S(N)(=O)=O)cc3)C2=O)c1	82.1% (inactive)	97.2% (inactive)	102% (inactive)	99.8% (inactive)	104% (inactive)	112% (inactive)	103% (inactive)	98.6% (inactive)	104% (inactive)	97.3% (inactive)	100% (inactive)	114% (inactive)	105% (inactive)	95.2% (inactive)	97.8% (inactive)	117% (inactive)	104% (inactive)	113% (inactive)	
COc1cc(/C=C/C(=O)c2ccc(NC(=O)CSc3nnc(-c4c[nH]c5ccccc45)n3-c3ccccc3)cc2)cc(OC)c1OC	35.3% (inactive)	6.57% (active)	50.1% (inactive)	108% (inactive)	93% (inactive)	121% (inactive)	48.8% (inactive)	93.2% (inactive)	96.1% (inactive)	69.6% (inactive)	54.9% (inactive)	34.1% (inactive)	25.4% (inactive)	10% (inactive)	-30.2% (active)	23.8% (inactive)	48.8% (inactive)	37% (inactive)	
CN1C(=O)N(C)C2SC(N/N=C/c3cccs3)=NC21 (stereo unspecified)	13.4% (inactive)	51.9% (inactive)	34.4% (inactive)	42.5% (inactive)	57.9% (inactive)	40.7% (inactive)	36.7% (inactive)	25.3% (inactive)	-15.2% (active)	21.7% (inactive)	21.4% (inactive)	-37.6% (active)	15.4% (inactive)	13.3% (inactive)	28.2% (inactive)	54.2% (inactive)	16.1% (inactive)	-22.8% (active)	
O=C(NCCCCCCCCCC[P+](c1ccccc1)(c1ccccc1)c1ccccc1)c1ccc(-n2nc(-c3ccccc3O)nc2-c2ccccc2O)cc1	1.87% (active)	1.07% (active)	-22.2% (active)	-94% (active)	-51.8% (active)	-71.5% (active)	-75.7% (active)	-22.1% (active)	37.4% (inactive)	-51.9% (active)	-87.4% (active)		-60.9% (active)	-87% (active)	-79.4% (active)	-99.5% (active)	-27.1% (active)	-87.7% (active)	
CC(=O)c1ccc(Nc2nc(SC(C)C)nc(-c3ccccc3)c2C#N)cc1	70% (inactive)	90.3% (inactive)	5.17% (active)		-19.1% (active)	36.2% (inactive)	8.92% (active)	28.2% (inactive)	1.21% (active)	58.7% (inactive)		47.4% (inactive)	34.9% (inactive)	26.4% (inactive)	8.81% (active)	70.2% (inactive)	82.2% (inactive)	131% (inactive) and -1.07% (active)	25.3% (inactive)
O=C(Nc1cccc(C(F)(F)F)c1)c1cncc(C#Cc2cnc3cccnn23)c1	9.35% (active)		41% (inactive)	56.3% (inactive)	64.9% (inactive)	83.6% (inactive)	41.6% (inactive)	45.7% (inactive)	16.6% (inactive)	13.5% (inactive)	15.4% (inactive)	25.6% (inactive)	34.3% (inactive)	8.36% (active)	15.4% (inactive)	46.9% (inactive)	7.46% (active)	47.8% (inactive)	43.7% (inactive)
O=c1cc(-c2ccccc2)oc2cc(OCCCNCc3ccccc3)cc(O)c12	-24.8% (active)	-26.8% (active)	-90.5% (active)		-16.2% (active)	30.1% (inactive)	9.54% (active)	-4.99% (active)	-77.9% (active)	-64.7% (active)	46.8% (inactive)	-44.2% (active)	-13.8% (active)	-30% (active)	-68.7% (active)	-95.8% (active)	-38.3% (active)	-59.5% (active)	16.2% (inactive)
O/N=C(\CSc1nnc(-c2c[nH]c3ccccc23)n1-c1ccccc1)c1ccc(Cl)cc1	12.8% (inactive)		6.37% (active)	-43.4% (active)	-81.3% (active)	-1.58% (active)	-34.1% (active)	-31.7% (active)	-70.2% (active)	3.91% (active)	-66.7% (active)		-37% (active)	3.27% (active)	0.742% (active)	17% (inactive)	21.4% (inactive)	-85.1% (active)	34.2% (inactive)
CC(=O)NS(=O)(=O)c1ccc(NC(=O)CSC2=NC(c3ccccc3)C(C(C)=O)=C(C)N2)cc1 (stereo unspecified)	101% (inactive)	96% (inactive)	115% (inactive)		113% (inactive)	100% (inactive)	108% (inactive)	107% (inactive)	99.6% (inactive)	99.7% (inactive)	116% (inactive)	104% (inactive)	106% (inactive)	95.2% (inactive)	102% (inactive)	108% (inactive)	104% (inactive)		133% (inactive)
CC1CC(c2ccc(N(C)C)cc2)=NN1c1nc(O)c(C2=c3cc(Br)ccc3=NC2=O)s1 (stereo unspecified)	67.6% (inactive)	28.1% (inactive)	83% (inactive)		94.5% (inactive)	91.3% (inactive)	110% (inactive)	70% (inactive)	7.99% (active)	66.7% (inactive)	85% (inactive)	102% (inactive)	78.9% (inactive)	78.6% (inactive)	66.8% (inactive)	32.1% (inactive)	73.2% (inactive)	54.2% (inactive)	73.6% (inactive)
O=S(=O)(Nc1ncccn1)c1ccc(-n2c(-c3ccc(Br)cc3)nc(-c3ccccc3)c2-c2ccccc2)cc1	45.2% (inactive)	33.8% (inactive)	50.5% (inactive)		57.7% (inactive)	76.4% (inactive)	51.6% (inactive)	20.4% (inactive)	33.6% (inactive)	2.77% (active)	8.3% (active)	42.7% (inactive)	48.5% (inactive)	28.6% (inactive)	34.5% (inactive)	39.7% (inactive)	27.7% (inactive)	24.3% (inactive)	48.2% (inactive)
CSc1nc(-c2cccc(C)c2)c2cc(-c3ccccc3)n(C)c2n1	11.7% (inactive)		25.2% (inactive)	49.6% (inactive)	31.5% (inactive)	69% (inactive)	34.3% (inactive)	9.16% (active)	-19.6% (active)	1.02% (active)	-5.93% (active)	-39.3% (active)	20.3% (inactive)	5.57% (active)	13.5% (inactive)	39.4% (inactive)	6.5% (active)	-29.2% (active)	-32.4% (active)
COc1ccc(-c2nc(-c3ccccc3)c(-c3ccccc3)n2-c2ccc(S(=O)(=O)Nc3ncccn3)cc2)cc1OC	68.9% (inactive)	60.3% (inactive)	90.2% (inactive)		87% (inactive)	95% (inactive)	85.5% (inactive)	50.9% (inactive)	96.7% (inactive)	43.1% (inactive)	68.3% (inactive)	95.1% (inactive)	98.1% (inactive)	71.2% (inactive)	67.4% (inactive)	82.8% (inactive)	78.3% (inactive)	67.8% (inactive)	
O=C(/C=C/Nc1ccccc1)c1ccc2c(c1)Nc1ccccc1S2	87.8% (inactive)	90.9% (inactive)	33.5% (inactive)	87.7% (inactive)	49.2% (inactive)	86.3% (inactive)	87.3% (inactive)	63% (inactive)	61.2% (inactive)	78.1% (inactive)		85% (inactive)	89.3% (inactive)	68.6% (inactive)	79.2% (inactive)	95.4% (inactive)	87% (inactive)	61.5% (inactive)	
Cc1cccc(NC(=O)CSc2nc3ccc(F)cc3c(=O)n2-c2ccc(Cl)cc2)c1C	61.9% (inactive)		32.5% (inactive)	90.3% (inactive)	67.7% (inactive)	56.8% (inactive)	53% (inactive)	25.7% (inactive)	56% (inactive)	91.5% (inactive)	32% (inactive)	83.4% (inactive)	80.1% (inactive)	69.5% (inactive)	44.8% (inactive)	94.5% (inactive)	88.8% (inactive)	80.7% (inactive)	93.9% (inactive)
N#Cc1c(NC(=O)c2ccc(C(F)(F)F)cc2C(F)(F)F)sc2c1CCC(=O)C2	-11.3% (active)	2.53% (active)	-16.9% (active)		-40.8% (active)	-22.2% (active)	-3.75% (active)	-5.88% (active)	1.12% (active)	-22.7% (active)	-65.3% (active)	-53.6% (active)	-43.7% (active)	-10.6% (active)	0.663% (active)	-2.99% (active)	-34.2% (active)	-79.9% (active)	-59.5% (active)
COc1ccc(-c2cc(C(=O)N=Nc3c(O)[nH]c4ccc(Br)cc34)c3ccccc3n2)cc1	3.37% (active)		8.79% (active)	51.3% (inactive)	51% (inactive)	114% (inactive)	12.3% (inactive)	61.6% (inactive)	43.2% (inactive)	58.4% (inactive)	96.3% (inactive)	52.7% (inactive)	-59.9% (active)	-6.48% (active)	16.9% (inactive)	23.4% (inactive)	23.1% (inactive)	11.1% (inactive)	8.75% (active)
COc1cc(/C=C/C(=O)c2ccc(F)cc2)ccc1Oc1nc(Nc2ccc(F)cc2)nc(N(C)C)n1	4.07% (active)	24.2% (inactive)	42.7% (inactive)		56.1% (inactive)	103% (inactive)	93.8% (inactive)	59.3% (inactive)	50.6% (inactive)	28.5% (inactive)	88.6% (inactive)	68.5% (inactive)	2.33% (active)	16.6% (inactive)	30.2% (inactive)	89% (inactive)	61% (inactive)	28% (inactive)	64.2% (inactive)
COc1ccccc1C(=O)NNC(=O)CSc1nc2c(c(=O)[nH]1)CCCC2	96.4% (inactive)	98.1% (inactive)	109% (inactive)	108% (inactive)	105% (inactive)	94.1% (inactive)	92.5% (inactive)	108% (inactive)	104% (inactive)	81.2% (inactive)		109% (inactive)	112% (inactive)	95.8% (inactive)	102% (inactive)	108% (inactive)	94.5% (inactive)	120% (inactive)	
Nc1nc(Nc2ccccc2)nn1Cc1c(Cl)cccc1Cl	25% (inactive)		42.3% (inactive)	46.6% (inactive)	39.7% (inactive)	51.3% (inactive)	11.2% (inactive)	29.3% (inactive)	10.6% (inactive)	15% (inactive)	23.6% (inactive)	48.4% (inactive)	56.3% (inactive)	16% (inactive)	22.4% (inactive)	15.2% (inactive)	13% (inactive)	5.3% (active)	54.6% (inactive)
OCCNc1oc(-c2ccccc2)nc1[P+](c1ccccc1)(c1ccccc1)c1ccccc1	1.42% (active)	3.91% (active)	7.35% (active)		10.2% (inactive)	-3.42% (active)	-12.9% (active)	-3.9% (active)	99% (inactive)	4.49% (active)	-27.9% (active)	4.92% (active)	13.5% (inactive)	2.37% (active)	7.76% (active)	9.06% (active)	-35.9% (active)	-43.2% (active)	-9.22% (active)
